# Molecular target: GST-WRKY1(266-371) (Arabidopsis thaliana, UniProt Q9SI37 266-371)
# Test: universal protein binding microarray (PBM); transcription factors of Arabidopsis thaliana; high values mean tight binding
# Details: protein: recombinant; tags: GST; dsDNA, one strand shown
# Method in brief: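 Cells were induced to make GST-tagged NAC-domain, full-length or DNA-binding-domain proteins, and zinc acetate was added for zinc-finger proteins. These proteins were purified on glutathione–Sepharose 4B, quantified by A280 or anti-GST western blot, and applied in duplicate at 200 to 500 nM final to custom all-10-mer Agilent 4 × 180K arrays that primer extension had made double-stranded. Binding is given as the normalised enrichment score (E-score) for scored gapped and ungapped 8-mers.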
# Chain of GST-WRKY1(266-371) (Q9SI37 266-371): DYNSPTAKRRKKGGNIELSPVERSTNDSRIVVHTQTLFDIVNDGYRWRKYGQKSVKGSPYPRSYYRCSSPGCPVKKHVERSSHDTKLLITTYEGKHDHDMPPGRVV
row,Sequence,binding signal [E-score]
1,TCTGACCA,0.456
2,CGGTCAGA,0.46
3,TGACCTCA,0.41
4,ATGAGTCA,0.427
5,AGCGGTCA,0.422
6,GGCTGACC,0.431
7,CGGTTGAC,0.475
8,CGGTCTTC,0.438
9,CGGGTCAG,0.408
10,AAGTCCAC,0.418
11,CCCGGTCA,0.445
12,ATGGTCAG,0.421
13,CAGGGTCA,0.403
14,TCGAGTCA,0.417
15,AGGTCGTC,0.416
16,GTCTTTGA,0.411
17,TCGGGTCA,0.434
18,ATTGACCC,0.478
19,AGTCAACC,0.486
20,TCCGGTCA,0.445

row,Sequence,binding signal [E-score]
1,GGCGGTCA,0.428
2,GCCTTGAC,0.457
3,TGACCCAA,0.419
4,GCGAGTCA,0.414
5,CCGGTCAG,0.44
6,CGGTCGTC,0.41
7,GGTCTGAC,0.441
8,AAGACCAG,0.427
9,ACCAGTCA,0.421
10,AAGACCGG,0.428
11,CGAGTCAA,0.477
12,CGGTCATA,0.415
13,GCGGTCAA,0.487
14,AGGGTCAG,0.403
15,GTCAGACA,0.41
16,CGATGACC,0.414
17,ATGACCGG,0.407
18,GCTGACCC,0.444
19,CGGTCCAC,0.434

# Source: PMC4081100, “A DNA-binding-site landscape and regulatory network analysis for NAC transcription factors in Arabidopsis thaliana”
